This note sets out measurements from ChEMBL document CHEMBL4513216, “Probing the Open Global Health Chemical Diversity Library for Multistage-Active Starting Points for Next-Generation Antimalarials” (ACS Infect Dis, 2020).

Among all 69,000 compounds or so, about 8,600 (12%) showed an effect of 50% or more. This is one part of a sample in which strong results are shown more often than they occur.

For this experiment, the system named is Plasmodium berghei. Description: Screen against P. berghei liver stage (PbLuc), transformed with Luciferase, at 10uM. The experiment is classed as functional, HepG2. Particulars: tested at 10 uM.
As for `Cc1ccnc(N2CCCC(c3nncn3C3CC3)C2)n1` (configuration not stated), the INHIBITION is 46.6%.
The figure for `Cc1nnc(SC2CCc3ccccc3NC2=O)n1C` (configuration not stated) is 38.1%.
As for `O=c1[nH]c2nc(N3CCOCC3)ncc2c(=O)n1-c1cccc(F)c1`, the INHIBITION worked out at 31.7%.
On to `CCCNC(=O)NC(=O)CN1CCN(Cc2nccn2CC)CC1`, for which the INHIBITION is listed as 5.308%.
With `Cc1nc(C2CN(Cc3ccc(F)cc3Br)CCO2)no1` (configuration not stated), the INHIBITION is recorded as 11.8%.
The value for `COC(=O)N1CC2=CC(C)(C)COc3ccc(OC)c(c32)C1` was 63.1%.
Turning to `Cn1ccnc1C1CCN(S(=O)(=O)c2ccc3[nH]c(=O)[nH]c3c2)CC1`, the INHIBITION is reported as 62.9%.
Turning to `CCS(=O)(=O)N1CCC2(CC1)c1ncc(-c3cccnc3)n1CCN2C`, the INHIBITION was found to be 24.9%.
Regarding `COCc1noc(Cc2c(C)nn(C)c2C)n1`, the INHIBITION was 28.5%.
The value for `COCCS(=O)(=O)Nc1ccc(-n2cncn2)c(F)c1` was 56.5%; that for `Cc1occc1C(=O)N1CCC2(CC1)C(c1cnn(C)c1)CC(=O)N2C` (configuration not stated) was 31.3%.
`Cc1cc(C(=O)NC(C)Cc2ccccc2Cl)n(C)n1` (configuration not stated): the INHIBITION is reported as -39.3%.
`CCC1=N[C@@]2(CC[C@@H]3CN(CC4CC4)C[C@@H]32)C(=O)N1CC1CC1`: the INHIBITION was 30.3%.
`CC(C)NC(=O)N1C[C@@H]2C[C@H](C(=O)NCc3ccccc3)[C@H](C1)O2`: the INHIBITION was 18.2%.
In the case of `CN(C)CCCNC(=O)c1nnsc1-c1ccccc1`, the INHIBITION was found to be 15.9%.
`O=C(c1ncccn1)N1CCC2(CC1)COC(COc1ccccn1)C2` (configuration not stated): the INHIBITION is 12.6%.
The figure for `CN1CC(c2cc(O)nc(NCc3cccc(F)c3)n2)CC1=O` (configuration not stated) is -34.6%; for `COc1cccc(Nc2nc(C3CCCNC3)c3sc(C)c(C)n23)c1` (configuration not stated) it is 11.65%.
The figure for `CCN(CC)c1ncc(CNC2CCc3ncnn3C2)s1` (configuration not stated) is -17.9%; for `Cc1cnc(N2CCC3(CC2)CC3CNC(=O)C2CCC2)nc1` (configuration not stated) it is 50.7%.
Regarding `O=C(NCCc1cccc(Cl)c1)C1CCOCC1`, the INHIBITION was 27.7%.
On to `CC(C)n1cc(CN2CCCN(C(=O)C3CCOC3)CC2)cn1` (configuration not stated), for which the INHIBITION is -29.1%.
The figure for `Cc1nn(C)c(N(C)C)c1CNCc1ccc(Cn2cncn2)cc1` is -56.7%; for `CCc1cnc(CN(C)C(C)C(=O)N2CCc3ccccc3C2)s1` (configuration not stated) it is 62%.
In the case of `CNCc1n[nH]c(=O)n1CC1CCCCC1`, the INHIBITION is recorded as 23.9%.
The value for `Cn1cc(CCNCC2CNc3ccnn3C2)cn1` (configuration not stated) was 71.4%; that for `COc1cccc(N2CC3(CCN(C(=O)NC(C)C)C3)CC2=O)c1` (configuration not stated) was -11.2%.
The figure for `CCC(O)Cn1cc(C2=CCN(Cc3ccc(OC)cc3)CC2)cn1` (configuration not stated) is -8.97%; for `COCCn1ccc(NC(=O)Nc2ccc(C(N)=O)c(F)c2)n1` it is 11.1%; for `O[C@H]1CCN(Cc2ccoc2)[C@H]1Cc1cccnc1` it is 41.4%.
For `O=C(O)c1cc(Br)cnc1OCC1CC1`, the INHIBITION was found to be 14.4%.
As to `O=C(NCCc1ccccn1)C1(n2cnnn2)CCCCC1`, the INHIBITION was 46.4%.
The figure for `CC(=O)N1CCC2(CC1)CN(C)C(=O)C[C@H]2C(F)(F)F` is 2.79%; for `N#CCCN(C(=O)CN1CCCC1c1ccccc1Cl)c1ccccc1` (configuration not stated) it is 67.1%.
With `CCOCC1c2c(cnn2CC2CC2)CCN1C(=O)c1ccncn1` (configuration not stated), the INHIBITION worked out at 6.72%.
The value for `CCC1c2cccn2CCN1S(=O)(=O)N1CCOCC1` (configuration not stated) was 31.2%; that for `O=C(c1ccncc1)N1CCN(Cc2cccnc2)c2ncccc2C1` was 7.53%; that for `Cn1ccnc1CC1CCCN(Cc2noc(C3CC3)n2)C1` (configuration not stated) was 9.14%.
Consider `O=C(Cn1ccc2ccc(Br)cc21)NC[C@@H]1CCCN2CCCC[C@H]12`, for which the INHIBITION stood at 37.1%.
As for `O=C1CN(C(=O)C2CN(c3cccc(Cl)c3)CCO2)CCN1` (configuration not stated), the INHIBITION was 3.46%.
The figure for `O=C1C(NS(=O)(=O)c2ccc(F)c(F)c2)CCN1Cc1ccccc1` (configuration not stated) is 21.5%; for `CCN(CC)S(=O)(=O)CC(=O)N1CCc2ccc(Cl)cc21` it is 26.8%; for `NC(=O)CN1CCOCC(Cc2ccccc2)C1` (configuration not stated) it is -4.51%.
The value for `O=C(CCC1CCCCC1)NCc1nnc2ccccn12` was -18.7%; that for `Cc1csc(C(=O)N2CC(S(=O)(=O)C3CCCCC3)C2)c1` was 75.2%.
The figure for `O=C1N(c2ccsc2)CCC12CCCN(Cc1ccccn1)C2` (configuration not stated) is -6.23%; for `O=C(NCc1cccnc1N1CCCCC1)c1ccc2cc[nH]c2c1` it is 2.7%.
As to `CN(Cc1ccncc1)C1CC2(CCN(c3ncccn3)CC2)C1`, the INHIBITION was 58.7%.
The figure for `CS(=O)(=O)CCCSCc1cc(F)cc(Br)c1` is 31.2%; for `Cc1cccc(CN2C[C@@H]3COC[C@]3(CNC(=O)c3ccsc3)C2)n1` it is 39.8%; for `Cc1cccc(-c2nnn3c2COC(CNCc2nccs2)C3)c1` (configuration not stated) it is -10.2%.
On to `CSc1cccc(CN2CCn3nc(CNC(C)=O)cc3C2)c1`, for which the INHIBITION is reported as 8.38%.
The figure for `Cc1ccc(S(=O)(=O)N2CCc3nc(C4CCNCC4)ncc3C2)cc1` is 68.2%; for `CNC(=O)C1(C)CCCN(c2cnccn2)C1` (configuration not stated) it is -26.2%; for `CS(=O)(=O)c1cc(Cl)cnc1C1CCCN(C(=O)C2CCOCC2)C1` (configuration not stated) it is 30.65%.
Turning to `Fc1ccc(N2CCCN(Cc3ccc(-c4cc[nH]n4)o3)CC2)cc1`, the INHIBITION was 23.7%.
`CC1CCCN1Cc1cccc(C(=O)Nc2ccc3[nH]c(=O)oc3c2)c1` (configuration not stated): the INHIBITION is recorded as 74.7%.
The figure for `N#Cc1cc(Cn2cnc(C3CCC3)cc2=O)ccc1F` is 74.3%; for `CCCOC(=O)N1CCn2nc(-c3nc4ccccc4n3C)cc2C1` it is 61.1%; for `COCCN1C(=O)CO[C@H]2CN(S(=O)(=O)c3ccccc3)C[C@H]21` it is -6.3%.
The figure for `CCOc1cc(/C=C/c2ncc(C(=O)O)s2)ccc1O` is -6.62%; for `COCc1cccc(CNC(=O)CNc2ccccc2C(C)=O)c1` it is 11.4%; for `CC(=O)Nc1ccc(Cl)c(C(=O)N(C)C(C)c2ccon2)c1` (configuration not stated) it is 18.3%.
In the case of `O=C(CN1CC(n2cccn2)C1)NCCC1=CCCCC1`, the INHIBITION was -77.3%.
In the case of `COc1ccc(F)cc1-n1cnc(CCNC(C)=O)c1`, the INHIBITION was 35.1%.
The figure for `CC(C)(C)C(=O)N1CCCc2c(cnn2-c2ccccc2)C1` is -43.9%; for `COc1cc(F)cc2sc(NC(=O)COCC3CCCO3)nc12` (configuration not stated) it is 16.1%; for `Cn1nccc1-c1nnn2c1COC(CNCc1nccs1)C2` (configuration not stated) it is 38.3%.
The figure for `CC(OCC1CC1)C(=O)N1CCCN(Cc2cscn2)CC1` (configuration not stated) is 11.67%; for `COCCn1cc2c(n1)C(CNCc1ccco1)OCC2` (configuration not stated) it is -11.5%; for `CN(C)S(=O)(=O)N1CCOCC1CC(=O)NCCOc1ccccc1` (configuration not stated) it is 23.5%.
The value for `CN(C)c1nccc(C2CN(C(=O)CO)C2)n1` was 1.5%.
With `CCC1CN(c2ncnc3nc[nH]c23)CCO1` (configuration not stated), the INHIBITION is on record as -2.03%.
Turning to `CC(C)(C)C(=O)NCCCn1cncn1`, the INHIBITION is recorded as -21.9%.
`Cc1nn(C)cc1CN1CCc2c(nc(-c3ccccn3)[nH]c2=O)C1`: the INHIBITION was found to be 38.8%.
The figure for `CC(O)c1cn(CC2CCN(C(=O)c3cccc(N(C)C)c3)CC2)nn1` (configuration not stated) is 55.7%; for `CN1CCCC2(CCN(C(=O)Cn3ncc4ccccc4c3=O)C2)C1=O` (configuration not stated) it is 21.2%; for `Cc1c(S(=O)(=O)NCC(C)Cn2cc(Cl)cn2)cnn1C` (configuration not stated) it is 35.8%.
The figure for `COCCN(C)C[C@@H]1CN(C(=O)c2ccc(C)c(Cl)c2)C[C@@H]1CO` is 13.1%; for `Fc1cnc(N2CC[C@@H]3O[C@@H](COCc4cccnc4)CC[C@@H]32)nc1` it is 31.4%.
The value for `CCn1cc(C(=O)N2CCCC3(CCC(=O)N(CCC(C)C)C3)C2)cn1` (configuration not stated) was -47.8%; that for `O=S1(=O)NC2(CCCN(Cc3ccc(F)cc3)C2)COc2ccccc21` (configuration not stated) was 0.207%.
Consider `Cn1cc(C(=O)N2CCCC(c3cc(O)n(C)n3)C2)cn1` (configuration not stated), for which the INHIBITION is 19.6%.
Consider `Cc1nn(C)c(N(C)C)c1CNC1CCOc2ccccc21` (configuration not stated), for which the INHIBITION is recorded as -5.05%.
The figure for `COc1ccc(CCNC(=O)N2CCCC(c3nncn3C)C2)cc1` (configuration not stated) is -12.1%.
As for `CN(Cc1cccc(OC(F)(F)F)c1)Cc1cnn(C)c1`, the INHIBITION stood at -6.51%.
Take `CCn1cc2c(n1)CN(Cc1nccs1)CC2COCC1CC1` (configuration not stated): the INHIBITION turned out to be 71.1%.
In the case of `O=C(CN1CCCS1(=O)=O)Nc1ccc(OC2CCCC2)cc1`, the INHIBITION is -5.94%.
The value for `Cc1cc2c(cc1C)OC1(C=C2)CCN(CC(=O)N2CCOCC2)CC1` was 19.5%; that for `CCOC(=O)N1CCN(c2nc(NCCO)c3ccccc3n2)CC1` was 6.54%; that for `Cc1cc(NC(=O)NCc2cccnc2OC2CCCC2)n(C)n1` was 50.3%.
`NC(=O)c1cc(-n2cc(-c3cccc(C(=O)O)c3)cn2)cs1`: the INHIBITION is given as 5.17%.
The value for `CCCn1nccc1-c1nccnc1CC1CCN(C(C)=O)CC1` was 19.3%; that for `COc1ccc(C[C@H]2CN(C(=O)CN(C)C)CC[C@H]2OC)cc1` was 41.6%; that for `COc1c(C2CCCN2Cc2cc(C)no2)c(C)nn1C` (configuration not stated) was 0.938%.
The value for `CCn1nc2c(cc1=O)CN(CC(=O)Nc1nnc(C)s1)CC2` was -29.8%; that for `C[C@@H]1CN(CC(C)(C)N2CCOCC2)CC[C@@]1(O)C1CCOCC1` was 27.7%.
The value for `O=C(NCC1CCCCC1)N1C[C@@H]2C[C@H](C(=O)N3CCCC3)[C@H](C1)O2` was 48.2%.
As for `CCc1ncc(CN2CCc3nc4sc(C)cc4c(=O)n3CC2)cn1`, the INHIBITION is 13%.
The value for `Cc1nc(COc2ccc(OC3CCCCNC3=O)cc2)oc1C` (configuration not stated) was 64.9%.
Take `COC[C@@]12CCO[C@@H]1CCN(C(=O)C1CC(F)(F)C1)C2`: the INHIBITION is 94.6%.
Turning to `CCn1ncc2c1CCCC2NCc1ccc2c(c1)CCO2` (configuration not stated), the INHIBITION is recorded as 5.03%.
On to `O=C(NC1CCC1)[C@@H]1CCO[C@@H]2CCN(C3CCCC3)C[C@@H]21`, for which the INHIBITION turned out to be 53.4%.
`Cc1cnc(N2CCN(C)CC2)nc1-c1ccnn1C`: the INHIBITION is listed as 16.3%.
As for `O=C(CCNC(=O)c1ccoc1)Nc1ccc(F)cc1F`, the INHIBITION came to 59%.
`Cn1nc2c(cc1=O)CN(CCN1CCCC1=O)CC2`: the INHIBITION was found to be -7.35%.
In the case of `CCc1ccc(C(=O)O)cc1S(=O)(=O)Nc1ccc2c(c1)OCCO2`, the INHIBITION is recorded as 28%.
